The full list was thinned out, with hits kept by preference.
Pf Dd2 inh: blocks in vitro growth of P. falciparum Dd2. P. falciparum Dd2 growth, SYBR Green, 72 h. AID 1347417. hit rate 4.3% among 120,000. Potency, µM (top dose mostly 28.9 µM), without a hit: top-dose activity, negative = inhibition, most hits filed as inhibitors; active means well fitted inhibition curve with a large enough effect;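 further: plate controls were DMSO vehicle for no effect and reference drug for full effect; nearly all actives have a fitted effect of over 65% in size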
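Infected erythrocytes (Dd2, 0.3% parasitemia, 2.5% hematocrit final) are added to compound in RPMI-1640/Albumax II medium, grown 72 h at 37C in low oxygen, then lysed with saponin/Triton-X containing SYBR Green and read by fluorescence.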
* = called active by the depositor; i = inactive; [ ] = remark or other dose. Potency means the concentration at half of the fitted maximal effect.

SMILES | Pf Dd2 inh
CCc1noc(CN(CC)C(=O)Cn2nc(C)n(Cc3ccccc3)c2=O)n1 | -7.8%
COc1cccc(NC(=O)CN2C(=O)CC(c3ccco3)Sc3ccccc32)c1 (stereo not drawn) | -10.3%
COC1CCOC2(CCN(S(=O)(=O)c3c(C)noc3C)CC2)C1 (stereo not drawn) | -5.7%
O=C1NC2(CCCN(Cc3ccsc3)C2)COc2ccccc21 (stereo not drawn) | -0.2%[44.1 µM]
CCN1c2cc(C(=O)Nc3ccc(C)c(Cl)c3)ccc2C(=O)N2CCCC21 (stereo not drawn) | -22.3%
COc1ccc(NC(=O)O[C@@H]2CO[C@H]3[C@@H]2OC[C@@H]3NS(=O)(=O)c2ccc(Cl)cc2)cc1 | -8.2%
CCN(CC)C(=O)C[C@@H]1CCNC[C@@H]1Cc1cc(-c2ccccn2)on1 | -17.2%[44.1 µM]
Cc1cc(C)c(NC(=O)Cn2ccn(-c3cccc(Cl)c3)c(=O)c2=O)c(C)c1 | 30.4%
Cc1cccc(OC(=O)c2cc(-c3ccc(Cl)cc3)on2)c1C | 33.9%
O=[S+]1([O-])NCC2(CCN(Cc3cccnc3)CC2)Oc2ncccc21 | 6.4%
COc1cccc(-c2cn3c(n2)N(C(=O)Cc2ccsc2)CCC3)c1 | -2.0%
O=C(NCc1ccco1)c1ccc2c(c1)N(Cc1ccccc1)C(=O)c1ccccc1S2(=O)=O | -12.6%
CCc1ccc(CN2C[C@@H]3C(=O)N(CCCN4CCCC4=O)C(=O)[C@@H]3C2)cc1 | -1.8%
CC(=O)Nc1ccc(S(=O)(=O)NC2(C(F)(F)F)NC(=O)N(c3ccccc3F)C2=O)cc1 (stereo not drawn) | 29.0%
O=C(CCS(=O)(=O)c1cc(Br)cc2c1N(C(=O)C1CC1)CC2)Nc1ccc(F)cc1 | 3.98µM*
NC(=O)C1CCN([C@H]2[C@@H]3OC[C@@H](O3)[C@@H](N)[C@@H]2O)CC1 | 9.1%[44.1 µM]
CC1(C(=O)O)CCN(C(=O)c2cccc(Cl)c2)CC1 | -12.0%[44.1 µM]
NC(=O)NCC(=O)NC1CCCN(c2nc3ccccc3s2)C1 (stereo not drawn) | -14.3%
COc1ccc(-c2nc3scc(CCNS(=O)(=O)c4ccccc4F)n3n2)cc1 | -10.8%
COCCCNC(=O)[C@@H]1Cc2cn(Cc3nccn3C)c3cccc(c23)[C@H](CC(C)C)N1 | -4.2%[44.1 µM]
COc1ccc(S(=O)(=O)N2Cc3ccccc3CC2C(=O)Nc2cc(Cl)ccc2Cl)cc1 (stereo not drawn) | 10µM*
O=C(Nc1cccn2nc(C3CCC3)nc12)C1CCC1 | -5.9%
CCOc1ccccc1NC(=O)CSc1c2c(nc3ccc(Cl)cc13)CCCC2 | i
CCc1cccc(NC(=O)c2ccc3c(c2)N(C)C2CCCCCN2C3=O)c1 (stereo not drawn) | -27.4%
CCn1cnnc1-c1nn(C)c2c1CNCC2 | 1.6%
SMILES | Pf Dd2 inh
Cc1ccc(-c2nc3ccc(Cl)cn3c2Nc2ccccc2C)s1 | -0.7%
Cc1sc(-n2cccc2)c(C(C)NC(=O)Nc2ccccc2Cl)c1C (stereo not drawn) | 5.62µM*
COc1ccccc1Nc1ncc2c(n1)CCN(Cc1cc(F)cc(F)c1)C2 | 28.3%
CC(C)(C)NC(=O)N1CCC2(CC1)C(=O)N(CC(=O)NCC1CCCO1)CN2c1ccccc1 (stereo not drawn) | i
COc1ccc(F)cc1-c1ccccc1CN | 10µM*
COc1ccc(NC(=O)c2ccc3c(c2)OCCN(C2CCC2)C3)cn1 | 11.2µM*
O=C(NCc1ccccc1)C1CCN(C(=O)c2nnn3c2COC(c2ccc(F)cc2)C3)CC1 (stereo not drawn) | -13.5%
CC(C)c1nncn1C1CCN(S(=O)(=O)c2ccc(F)c(Cl)c2)CC1 | i
Cc1cnc(C(=O)N2CCCC(CCc3cccc(F)c3)C2)cn1 (stereo not drawn) | 2.0%
COc1ccc(C(=O)N2CC(Oc3ccc(-c4nc(-c5ccccc5)no4)cc3)C2)cc1 | 47.9%[5.79 µM]
CCOC(=O)c1ccc(N2C(=O)c3n[nH]c(C)c3C2c2cccc(Br)c2)cc1 (stereo not drawn) | 12.6µM*
COc1ccc(C(=O)NC2CCN(c3cc(C(F)(F)F)ncn3)CC2)cc1OC | -15.9%
COc1ccc(Cn2ccc3nc(C)c(C(=O)N4CCN(c5ccc(F)cc5)CC4)cc3c2=O)cc1 | -4.5%
CNC(=O)c1cc[nH]c1C1CCCN(Cc2scnc2C)C1 (stereo not drawn) | 14.9%
COc1cccc(-c2ccc(NC(=O)C3CCCN(C(=O)Cn4cncn4)C3)cc2)c1 (stereo not drawn) | -22.1%
Cc1ccc(C2=NC3(CCN(C(=O)c4ccccc4C)CC3)ON2)cc1 | 6.31µM*
Cc1ccccc1Nc1c(-c2cccs2)nc2cccc(C)n12 | -1.9%
COc1ccc(CNC(=O)N2CCC(c3noc(-c4ccccc4)n3)C2)cc1 (stereo not drawn) | 7.2%[5.79 µM]
Cc1ccc(CSc2nc3cccnc3n2Cc2ccc(C(=O)NCCc3ccccc3)cc2)cc1 | -13.4%
OCCC1CN(CCOc2ccc(F)cc2)CCN1CC1CCCCC1 (stereo not drawn) | 8.91µM*
CCOC(=O)c1cnc2c(Cl)cc(Cl)cc2c1Nc1cc(C(=O)O)ccc1C | -26.7%
Cc1cc(C)c(Cn2c3ccccc3c3cnn(CC(=O)NCc4ccccn4)c(=O)c32)c(C)c1 | 10µM*
COc1ccc(-c2cc(N3CCC(NC(=O)c4ccc(F)cc4F)CC3)n[nH]2)cc1 | 1.26µM*
CC(C)NC(=O)N(C1CC1)C1CCOC2(CCN(C(=O)c3cc4ccccc4[nH]3)CC2)C1 (stereo not drawn) | i
CCCNC(=O)N1CCCC1C(=O)Nc1ccccc1-c1ccc(OC)cc1 (stereo not drawn) | -19.9%
SMILES | Pf Dd2 inh
COc1cncc(N2CC3CCC(C2)N3CC(F)(F)F)c1 | 5.1%
COc1ccc(N2CCN(C(=O)c3cnc(SC)nc3C)CC2)cc1 | 57.0%
Cc1cc(OCC(=O)N(Cc2sccc2C)C2CCS(=O)(=O)C2)ccc1Cl (stereo not drawn) | -25.4%
CC(C)CCN(C1CCOCC1)C1CCN(S(=O)(=O)c2cccnc2)CC1 | 10µM*
CCCCCCC(=O)Nc1ccc2nc3c(=O)n(C)c(=O)n(C)c3nc2c1C | 22.7%
CCOc1ccccc1CNCc1cccn1-c1nnc(N2CCN(c3ccccc3)CC2)s1 | 7.08µM*
CCOC(=O)c1c(C)oc2ncnc(NCCc3ccccc3)c12 | -6.1%
CCN(C(=O)CSc1nc(-c2ccccc2)no1)c1ccccc1 | 3.16µM*
COc1ccc(Br)cc1[C@@H]1Nc2ccc(C(=O)O)cc2[C@@H]2C=CC[C@@H]21 | 7.9%
Cc1ccc(NC(=O)N2C[C@@H](F)C[C@H]2C(=O)N2CCc3ccccc3C2)cc1C | -19.8%
COc1ccc(NC(=O)c2ccc3oc(=O)c(S(=O)(=O)c4ccc(F)cc4)cc3c2)cc1OC | 3.2%
CN1C(=O)CO[C@H](c2ccc(NC(=O)c3ccc(-c4ccccc4)cc3)cc2)[C@H]1CO | i
Cc1cc(-n2c(SCc3ccccc3F)nc3[nH]ncc3c2=O)ccc1Cl | -27.3%
CCNC(=O)c1ccc(CC2CCN(C(C)=O)CC2)cc1 | -28.5%
CCc1nn2c(=O)cc(COc3ccc(/C=C(\C#N)C(=O)Nc4ccc(C)cc4)cc3)nc2s1 | 7.6%
O=C(Nc1ccc(F)cc1F)c1cc2ccc3cccnc3c2[nH]1 | 24.8%
